Source: the supplement of paper PMC11006884
About 6,500 targets were measured; listed, in parts, are those with a hit and a random draw of the rest. About 2% of all pairs of compound and target were hits.

compound: COC(=O)C#Cc1ccccc1 [methyl 3-phenylpropiolate]; assay: log2 ratio of iodoacetamide-alkyne labeling of the cysteine site, DMSO over compound (competition); higher = stronger covalent engagement of the cysteine by the compound, active = 1 or more; details: 500 µM; treatment time 1 h; system: HEK293T cell lysate
Method in brief: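 The log2 competition ratio per cysteine is defined as mean reporter intensity in control channels over mean reporter intensity in compound channels. Lysate from HEK293T cells (2 mg/mL) received electrophile (500 µM) or vehicle for 1 h at ambient temperature, followed by iodoacetamide alkyne for 1 h. Samples were clicked to sCIP-TMT reagents, pooled, trypsin-digested overnight at 37 °C, streptavidin-enriched, acid-eluted and run on Orbitrap Eclipse LC-MS/MS with FAIMS, with quantification in FragPipe. Three replicates with duplicate channels were used, and any cysteine quantified in only one replicate was excluded.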

Sequence of UniProt Q9NZM3 (Q9NZM3 whole entry, looked up): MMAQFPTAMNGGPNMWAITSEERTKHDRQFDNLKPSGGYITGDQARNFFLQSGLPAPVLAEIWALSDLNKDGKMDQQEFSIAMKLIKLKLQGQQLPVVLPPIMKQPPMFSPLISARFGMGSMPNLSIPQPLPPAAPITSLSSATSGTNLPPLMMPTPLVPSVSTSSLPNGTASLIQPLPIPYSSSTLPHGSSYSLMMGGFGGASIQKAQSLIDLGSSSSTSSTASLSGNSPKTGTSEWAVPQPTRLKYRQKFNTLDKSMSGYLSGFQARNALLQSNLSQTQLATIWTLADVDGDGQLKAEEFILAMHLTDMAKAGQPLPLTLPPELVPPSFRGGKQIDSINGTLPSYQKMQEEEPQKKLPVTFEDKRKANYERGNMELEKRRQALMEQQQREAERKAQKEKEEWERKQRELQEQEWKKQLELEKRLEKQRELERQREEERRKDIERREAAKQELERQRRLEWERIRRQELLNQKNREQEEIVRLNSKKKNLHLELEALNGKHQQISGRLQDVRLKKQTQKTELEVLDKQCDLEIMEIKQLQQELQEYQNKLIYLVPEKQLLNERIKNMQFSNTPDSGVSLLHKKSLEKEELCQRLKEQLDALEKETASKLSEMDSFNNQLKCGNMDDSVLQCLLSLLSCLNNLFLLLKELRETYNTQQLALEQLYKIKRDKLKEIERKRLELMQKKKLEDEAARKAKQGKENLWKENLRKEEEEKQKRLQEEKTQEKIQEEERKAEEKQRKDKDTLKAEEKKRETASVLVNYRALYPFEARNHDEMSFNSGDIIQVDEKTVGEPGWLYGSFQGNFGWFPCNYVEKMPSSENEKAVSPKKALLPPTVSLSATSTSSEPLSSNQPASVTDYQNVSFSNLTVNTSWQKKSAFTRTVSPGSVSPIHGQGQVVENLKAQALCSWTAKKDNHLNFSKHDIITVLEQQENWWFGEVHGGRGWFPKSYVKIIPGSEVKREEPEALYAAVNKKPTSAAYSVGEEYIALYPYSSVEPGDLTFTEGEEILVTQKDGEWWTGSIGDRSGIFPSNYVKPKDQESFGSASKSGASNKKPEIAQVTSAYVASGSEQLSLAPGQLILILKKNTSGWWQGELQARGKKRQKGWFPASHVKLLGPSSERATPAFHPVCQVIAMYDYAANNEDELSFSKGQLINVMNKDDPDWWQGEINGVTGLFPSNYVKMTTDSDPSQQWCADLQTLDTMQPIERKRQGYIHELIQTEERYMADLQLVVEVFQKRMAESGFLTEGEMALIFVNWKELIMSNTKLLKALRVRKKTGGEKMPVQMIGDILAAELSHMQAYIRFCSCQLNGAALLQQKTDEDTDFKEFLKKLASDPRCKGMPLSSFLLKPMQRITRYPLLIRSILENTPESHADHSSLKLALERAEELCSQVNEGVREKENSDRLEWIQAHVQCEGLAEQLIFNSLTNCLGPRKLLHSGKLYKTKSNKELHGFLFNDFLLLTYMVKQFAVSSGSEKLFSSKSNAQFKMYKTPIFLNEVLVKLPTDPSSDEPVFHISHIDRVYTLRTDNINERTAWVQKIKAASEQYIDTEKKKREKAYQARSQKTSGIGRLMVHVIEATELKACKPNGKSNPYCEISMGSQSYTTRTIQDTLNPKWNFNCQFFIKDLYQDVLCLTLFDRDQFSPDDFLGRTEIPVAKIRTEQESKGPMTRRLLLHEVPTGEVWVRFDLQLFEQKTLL
Sequence of UniProt Q9BV68 (Q9BV68 whole entry, looked up): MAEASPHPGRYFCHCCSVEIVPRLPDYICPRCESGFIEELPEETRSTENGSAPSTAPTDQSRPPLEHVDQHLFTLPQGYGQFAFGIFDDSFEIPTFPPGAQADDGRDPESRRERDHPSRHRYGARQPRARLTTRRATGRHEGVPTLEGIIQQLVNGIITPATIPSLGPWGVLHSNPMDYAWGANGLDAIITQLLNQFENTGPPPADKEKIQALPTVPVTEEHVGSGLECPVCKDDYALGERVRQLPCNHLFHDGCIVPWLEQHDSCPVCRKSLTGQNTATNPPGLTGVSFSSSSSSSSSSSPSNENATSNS
Sequence of UniProt Q9Y2P8 (Q9Y2P8 whole entry): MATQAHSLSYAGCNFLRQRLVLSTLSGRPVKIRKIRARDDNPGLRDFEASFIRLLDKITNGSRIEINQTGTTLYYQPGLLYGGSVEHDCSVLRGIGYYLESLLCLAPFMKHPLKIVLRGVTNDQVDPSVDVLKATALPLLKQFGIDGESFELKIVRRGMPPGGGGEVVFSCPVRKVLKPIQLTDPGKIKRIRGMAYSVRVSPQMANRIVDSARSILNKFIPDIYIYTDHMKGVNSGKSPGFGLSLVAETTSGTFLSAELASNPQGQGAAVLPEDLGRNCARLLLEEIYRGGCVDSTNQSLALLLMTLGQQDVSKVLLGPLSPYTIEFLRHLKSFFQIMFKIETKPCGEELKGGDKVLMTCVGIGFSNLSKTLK
Sequence of UniProt Q9NQ55 (Q9NQ55 whole entry, looked up): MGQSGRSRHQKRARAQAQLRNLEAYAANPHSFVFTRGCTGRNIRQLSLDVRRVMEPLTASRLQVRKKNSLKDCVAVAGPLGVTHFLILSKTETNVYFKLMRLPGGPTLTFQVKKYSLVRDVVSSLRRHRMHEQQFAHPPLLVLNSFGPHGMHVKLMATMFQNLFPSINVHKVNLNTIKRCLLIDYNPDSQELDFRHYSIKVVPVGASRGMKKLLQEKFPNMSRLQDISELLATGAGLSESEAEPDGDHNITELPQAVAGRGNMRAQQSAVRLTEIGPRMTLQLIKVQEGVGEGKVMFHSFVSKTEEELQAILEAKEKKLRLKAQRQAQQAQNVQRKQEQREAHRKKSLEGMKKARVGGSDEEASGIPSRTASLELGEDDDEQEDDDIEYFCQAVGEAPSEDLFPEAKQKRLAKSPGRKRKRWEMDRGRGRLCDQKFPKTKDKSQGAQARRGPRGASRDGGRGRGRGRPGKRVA
Sequence of UniProt Q9ULI3 (Q9ULI3 whole entry): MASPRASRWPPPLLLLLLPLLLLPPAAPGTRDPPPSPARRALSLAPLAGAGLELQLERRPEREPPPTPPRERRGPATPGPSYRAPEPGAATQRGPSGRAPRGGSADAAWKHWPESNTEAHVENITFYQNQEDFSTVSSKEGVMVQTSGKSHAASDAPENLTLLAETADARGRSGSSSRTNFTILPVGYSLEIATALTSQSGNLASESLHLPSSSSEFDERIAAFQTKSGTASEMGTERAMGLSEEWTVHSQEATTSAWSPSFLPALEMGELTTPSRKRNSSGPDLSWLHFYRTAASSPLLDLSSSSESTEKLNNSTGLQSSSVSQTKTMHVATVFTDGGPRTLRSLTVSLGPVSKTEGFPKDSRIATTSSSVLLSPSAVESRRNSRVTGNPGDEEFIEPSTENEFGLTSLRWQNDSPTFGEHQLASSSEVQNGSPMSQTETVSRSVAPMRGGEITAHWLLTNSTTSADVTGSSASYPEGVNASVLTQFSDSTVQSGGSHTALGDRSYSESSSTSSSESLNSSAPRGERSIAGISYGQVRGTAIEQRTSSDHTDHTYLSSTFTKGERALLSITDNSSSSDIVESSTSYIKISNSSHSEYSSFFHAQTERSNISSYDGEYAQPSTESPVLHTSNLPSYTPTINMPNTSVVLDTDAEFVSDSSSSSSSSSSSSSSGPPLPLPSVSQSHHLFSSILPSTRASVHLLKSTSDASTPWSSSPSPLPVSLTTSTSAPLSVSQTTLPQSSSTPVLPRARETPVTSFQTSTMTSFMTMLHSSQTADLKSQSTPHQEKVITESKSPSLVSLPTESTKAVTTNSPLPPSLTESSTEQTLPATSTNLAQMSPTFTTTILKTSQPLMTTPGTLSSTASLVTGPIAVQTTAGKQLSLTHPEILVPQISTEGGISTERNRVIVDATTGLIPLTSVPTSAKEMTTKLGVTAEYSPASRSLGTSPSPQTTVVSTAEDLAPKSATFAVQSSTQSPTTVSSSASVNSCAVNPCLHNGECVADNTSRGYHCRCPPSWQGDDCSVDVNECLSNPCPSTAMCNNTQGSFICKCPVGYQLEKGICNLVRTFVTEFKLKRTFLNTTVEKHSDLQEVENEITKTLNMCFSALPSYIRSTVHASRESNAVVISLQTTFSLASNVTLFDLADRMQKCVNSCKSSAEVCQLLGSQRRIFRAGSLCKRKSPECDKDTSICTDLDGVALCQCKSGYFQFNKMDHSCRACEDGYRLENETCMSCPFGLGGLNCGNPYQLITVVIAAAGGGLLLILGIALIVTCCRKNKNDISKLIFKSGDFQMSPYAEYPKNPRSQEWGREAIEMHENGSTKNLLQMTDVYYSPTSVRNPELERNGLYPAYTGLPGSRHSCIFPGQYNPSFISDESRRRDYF
Sequence of UniProt Q9Y496 (Q9Y496 whole entry): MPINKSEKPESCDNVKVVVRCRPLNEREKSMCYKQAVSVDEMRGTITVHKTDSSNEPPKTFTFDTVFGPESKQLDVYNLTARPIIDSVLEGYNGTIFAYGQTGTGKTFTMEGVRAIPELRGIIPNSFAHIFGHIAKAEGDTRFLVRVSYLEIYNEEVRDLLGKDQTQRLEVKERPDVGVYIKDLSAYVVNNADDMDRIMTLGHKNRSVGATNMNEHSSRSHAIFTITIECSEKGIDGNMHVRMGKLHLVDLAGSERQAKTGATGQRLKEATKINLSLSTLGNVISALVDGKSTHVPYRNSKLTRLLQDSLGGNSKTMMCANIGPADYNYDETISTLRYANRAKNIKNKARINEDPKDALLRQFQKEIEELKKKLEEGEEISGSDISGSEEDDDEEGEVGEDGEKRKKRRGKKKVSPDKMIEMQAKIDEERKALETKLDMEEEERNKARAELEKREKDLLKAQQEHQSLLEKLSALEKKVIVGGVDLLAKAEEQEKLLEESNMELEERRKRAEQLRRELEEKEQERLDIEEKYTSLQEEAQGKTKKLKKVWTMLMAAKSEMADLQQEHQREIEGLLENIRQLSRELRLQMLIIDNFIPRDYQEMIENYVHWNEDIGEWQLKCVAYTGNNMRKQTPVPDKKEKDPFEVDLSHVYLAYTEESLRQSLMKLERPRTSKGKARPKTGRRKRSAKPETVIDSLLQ

Row | Target | log2 ratio of iodoacetamide-alkyne labeling
1 | TES C196 (UniProt Q9UGI8) | 0.308 (inactive)
2 | DLGAP4 C726 (UniProt Q9Y2H0) | 0.74 (inactive)
3 | HEG1 C1360 (UniProt Q9ULI3) | 1.36 (active)
4 | ITSN2 C1194 (UniProt Q9NZM3) | -0.296 (inactive)
5 | MAP3K4 C163 (UniProt Q9Y6R4) | 0.0336 (inactive)
6 | PPAN C432 (UniProt Q9NQ55) | 0.73 (inactive)
7 | UniProt Q9NUQ3_C56 | 1.97 (active)
8 | SMYD3 C421 (UniProt Q9H7B4) | 0.00903 (inactive)
9 | RNF126 C229 (UniProt Q9BV68) | -0.457 (inactive)
10 | NFU1 C213 (UniProt Q9UMS0) | 0.895 (inactive)
11 | KIF3A C621 (UniProt Q9Y496) | 0.962 (inactive)
12 | RCL1 C13 (UniProt Q9Y2P8) | -0.0901 (inactive)
13 | CPSF3 C655 (UniProt Q9UKF6) | 0.293 (inactive)
14 | TANC1 C131 (UniProt Q9C0D5) | 0.487 (inactive)
15 | ADD3 C73 (UniProt Q9UEY8) | 0.00986 (inactive)
16 | SRP68 C247 (UniProt Q9UHB9) | 0.197 (inactive)
17 | SRRM2 C1016 (UniProt Q9UQ35) | 1.12 (active)
18 | STRAP C305 (UniProt Q9Y3F4) | 0.0837 (inactive)
19 | RDH14 C97 (UniProt Q9HBH5) | 0.228 (inactive)
20 | SAP30BP C127 (UniProt Q9UHR5) | 1.3 (active)
21 | UniProt Q9Y678_C129 | 0.51 (inactive)
22 | BCAP29 C171 (UniProt Q9UHQ4) | 1.1 (active)
